Screens (PubChem)
The list is not random: actives were taken first. Their share in the collection is about 1%.
PrP 5UTR inh = inhibition of PrP 5' UTR reporter expression; cell-based PrP 5' UTR mRNA reporter, plate reader; inhibition, % (concentration not given with the values); hit rate 0.35% among 340,000; AID 488862, 2010; in the data active = inhibition above about 52%; note: 0 = median of the neutral control wells
Mtb hypoxia rep = PubChem AID 1159583; M. tuberculosis hypoxia-regulated fluorescent reporter, fluorescence; fluorescence inhibition, % (test concentration not listed); hit rate 0.1% among 300,000; in the data active = fluorescence inhibition mostly above about 23%, no sharp cut-off; inactive = mostly below about 17%
PriA SSB inh = inhibitors of Klebsiella pneumoniae PriA binding to SSB C-terminal tail, primary screen, biochemical, AlphaScreen | PriA–SSB C-terminal tail interaction (Klebsiella pneumoniae) | AlphaScreen SSBct-PriA binding, biotinylated peptide | inhibition, % at 33 µM | hit rate 0.6% among 430,000 | AID 1272365, 2023; in the data active = inhibition mostly above about 37%, no sharp cut-off; inactive = mostly below about 20%;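 note: plate controls were negative control peptide for no effect and reference peptide for full effect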
FadD28 FP inh = inhibitors of FadD28 bisubstrate probe binding, primary screen, biochemical, fluorescence polarization, single point; Mycobacterium tuberculosis FadD28 fatty-acid-AMP ligase; inhibition, % at 12.5 µM; hit rate 0.22% among 360,000; in the data active = inhibition above about 8.5%, passing the limit was not always enough
TcdB GH inh = TcdB glycohydrolase inhibitors, primary screen, biochemical, single point, plate reader; Toxin B (Clostridioides difficile), P18177; TcdB glycohydrolase enzymatic assay; inhibition, % at 9.99 µM; hit rate 0.24% among 350,000; AID 652162, 2013; in the data active = inhibition above about 10%
Target sequence (P18177 whole entry, looked up): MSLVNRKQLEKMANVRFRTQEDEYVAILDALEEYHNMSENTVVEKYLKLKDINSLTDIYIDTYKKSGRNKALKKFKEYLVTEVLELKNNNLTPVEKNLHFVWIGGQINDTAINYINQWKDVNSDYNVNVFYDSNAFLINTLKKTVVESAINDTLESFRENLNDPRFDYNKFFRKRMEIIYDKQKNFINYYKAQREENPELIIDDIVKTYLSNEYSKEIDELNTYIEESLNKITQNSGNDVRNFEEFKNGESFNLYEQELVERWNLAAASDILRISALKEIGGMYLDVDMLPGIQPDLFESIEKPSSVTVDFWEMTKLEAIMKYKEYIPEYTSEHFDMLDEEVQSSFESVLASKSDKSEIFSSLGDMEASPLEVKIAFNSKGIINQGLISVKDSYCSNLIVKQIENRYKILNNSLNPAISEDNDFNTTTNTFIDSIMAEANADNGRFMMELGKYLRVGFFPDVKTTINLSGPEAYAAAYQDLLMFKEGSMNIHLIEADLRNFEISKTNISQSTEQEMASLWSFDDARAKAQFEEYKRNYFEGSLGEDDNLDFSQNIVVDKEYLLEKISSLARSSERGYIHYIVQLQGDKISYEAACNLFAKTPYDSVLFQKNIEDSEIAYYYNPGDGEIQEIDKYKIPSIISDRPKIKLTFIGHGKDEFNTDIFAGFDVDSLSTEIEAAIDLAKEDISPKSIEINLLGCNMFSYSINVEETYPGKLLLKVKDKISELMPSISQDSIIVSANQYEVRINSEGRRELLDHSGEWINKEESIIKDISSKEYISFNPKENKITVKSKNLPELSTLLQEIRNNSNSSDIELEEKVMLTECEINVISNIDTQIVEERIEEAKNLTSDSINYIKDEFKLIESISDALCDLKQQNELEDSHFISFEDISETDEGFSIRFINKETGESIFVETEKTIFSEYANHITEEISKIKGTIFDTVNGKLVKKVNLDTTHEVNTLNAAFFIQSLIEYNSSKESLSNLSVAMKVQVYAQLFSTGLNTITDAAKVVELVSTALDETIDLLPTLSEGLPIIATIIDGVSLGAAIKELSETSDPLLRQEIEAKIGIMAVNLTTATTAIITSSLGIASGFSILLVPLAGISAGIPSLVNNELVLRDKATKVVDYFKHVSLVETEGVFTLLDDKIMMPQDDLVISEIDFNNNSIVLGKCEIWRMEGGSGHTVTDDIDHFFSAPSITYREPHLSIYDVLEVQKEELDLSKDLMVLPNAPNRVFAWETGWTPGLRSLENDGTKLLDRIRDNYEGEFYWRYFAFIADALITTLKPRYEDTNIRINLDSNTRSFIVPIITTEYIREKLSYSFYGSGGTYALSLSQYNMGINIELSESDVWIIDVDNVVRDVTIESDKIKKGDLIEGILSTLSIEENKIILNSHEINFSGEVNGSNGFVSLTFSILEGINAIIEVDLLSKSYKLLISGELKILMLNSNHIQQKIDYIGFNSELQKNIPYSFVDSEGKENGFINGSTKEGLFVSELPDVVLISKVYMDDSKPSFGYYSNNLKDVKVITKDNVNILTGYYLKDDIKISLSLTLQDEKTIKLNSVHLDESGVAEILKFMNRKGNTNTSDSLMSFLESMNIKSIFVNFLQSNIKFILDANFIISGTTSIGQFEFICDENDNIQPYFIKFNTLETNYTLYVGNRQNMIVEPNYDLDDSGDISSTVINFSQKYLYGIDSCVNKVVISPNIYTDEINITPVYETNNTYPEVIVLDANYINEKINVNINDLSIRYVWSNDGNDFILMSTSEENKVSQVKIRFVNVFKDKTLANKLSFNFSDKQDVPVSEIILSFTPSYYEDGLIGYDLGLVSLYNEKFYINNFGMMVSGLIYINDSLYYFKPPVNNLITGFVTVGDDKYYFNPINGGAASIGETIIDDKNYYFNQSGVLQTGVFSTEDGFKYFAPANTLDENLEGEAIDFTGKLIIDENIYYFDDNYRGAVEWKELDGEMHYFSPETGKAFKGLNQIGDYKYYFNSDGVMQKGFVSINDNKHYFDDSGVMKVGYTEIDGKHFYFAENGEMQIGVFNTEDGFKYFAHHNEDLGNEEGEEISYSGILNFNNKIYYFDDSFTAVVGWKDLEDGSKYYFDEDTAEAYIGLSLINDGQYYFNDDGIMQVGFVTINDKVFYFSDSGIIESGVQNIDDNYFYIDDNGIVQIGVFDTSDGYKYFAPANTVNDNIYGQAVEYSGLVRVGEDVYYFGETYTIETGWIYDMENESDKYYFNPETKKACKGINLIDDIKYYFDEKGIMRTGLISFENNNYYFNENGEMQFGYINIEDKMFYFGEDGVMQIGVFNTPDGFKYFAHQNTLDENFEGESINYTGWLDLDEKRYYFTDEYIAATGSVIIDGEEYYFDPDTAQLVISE
BioA inh = M. tuberculosis BioA enzyme inhibitors, primary screen, biochemical, plate reader, single point, HTS; inhibition, % at 9.99 µM; purified M. tuberculosis BioA enzyme; 7,8-diaminopelargonic acid synthase BioA (Mycobacterium tuberculosis); hit rate 0.096% among 360,000; AID 602481, 2012; in the data active = inhibition above about 40%
* = called active by the depositor; / = not tested or not shown; ! = a repeat was not active.

SMILES | PrP 5UTR inh | Mtb hypoxia rep | PriA SSB inh | FadD28 FP inh | TcdB GH inh | BioA inh
Cc1ccc(S(=O)(=O)NCC(=O)N2CCOC(c3ccccc3)C2)c(C)c1 (stereo unspecified) | / | / | 8 | / | / | /
Cc1nc2sccn2c(=O)c1NC(=O)C1c2ccccc2Oc2ccccc21 | / | / | -9 | / | / | /
COc1ccc(Cl)cc1NC(=O)C(C)OC(=O)Cn1cc(C(F)(F)F)ccc1=O (stereo unspecified) | -18 | 27* | -2 | -2 | -1 | 0
O=c1[nH]c(/C=C\c2ccc(O)cc2)nc(O)c1[N+](=O)[O-] | -13 | -8 | 3 | 0 | 16* | -1
CN1CCN(C(=O)c2cccc(-c3cc(O)c4ncccc4c3)c2)CC1 | -10 | 17 | 37 | -3 | -30 | 8
CCCN1CCCc2cc(CCNS(=O)(=O)c3ccc(OC)c(OC)c3)ccc21 | / | / | 67* | / | / | /
COCCNc1nnc(Cc2ccc(OC)c(OC)c2)c(=O)[nH]1 | / | -9 | -1 | 0 | 1 | -1
CN(C(=O)CSc1nc(-c2ccccc2)cn1N)C(c1ccccc1)c1ccccc1 | 1 | -1 | 50* | -1 | 1 | -3
O=C(CN1CCN(c2nccn2-c2ccccc2F)CC1)N1CCc2ccccc21 | / | / | 44* | / | / | /
CCOc1ccc2nc(N(CCN(C)C)C(=O)c3ccc4c(c3)CCCC4)sc2c1 | -6 | 5 | 55*! | -2 | / | 0
COc1cc(/C=C/c2sc3ccccc3[n+]2CCCS(=O)(=O)[O-])ccc1O | -9 | -9 | -7 | -19 | 10* | /
C/C(=N\Nc1ccc([N+](=O)[O-])cc1)c1cccc(N)c1 | -41 | / | / | -2 | 15* | 0
O=C1NC(=O)N(Cc2ccccc2)C(=O)/C1=C\c1ccco1 | 3 | 7 | 5 | 28* | -1 | /
O=c1[nH]c2cc3c(cc2cc1CN(Cc1ccco1)C(=S)NCC1CCCO1)OCCO3 (stereo unspecified) | -15 | -4 | 4 | -2 | 4 | -1
COc1ccc(NC(=O)Nc2ccc3c(c2)C(=O)N([C@H](C)CO)C[C@@H](C)[C@H](CN(C)Cc2ccc(Cl)c(Cl)c2)OCCCC[C@H](C)O3)cc1 | / | / | / | / | 1 | -1
O=C(NCCSc1ncc(-c2ccccc2)[nH]1)C(=O)Nc1ccccc1[N+](=O)[O-] | / | / | 42* | / | / | /
Cc1[nH]c2ccccc2c1C=NNC(=O)c1cccc(S(=O)(=O)Nc2ccccc2Cl)c1 | / | 0 | 21 | / | / | /
Cc1ccc(-n2nc(C)c3c(C)c(CCC(=O)NCc4ccco4)c(C)nc32)cc1 | 11 | 8 | 96* | -2 | -5 | -1
CN(C)CCCN(C(=O)c1ccc(C(=O)c2ccccc2)cc1)c1nc2ccc(F)cc2s1 | -6 | 16 | 17 | -5 | 2 | 4
Oc1ccc2ccc3[nH]cnc3c2c1 | -15 | / | -9 | 2 | 21* | -2
COc1cc(C=C2CN(C)C(=O)C2=O)ccc1O | / | / | / | -1 | 21* | 12
Cc1cc(Nc2ccc(F)cc2)n2nc(C)c(-c3ccc(Cl)cc3)c2n1 | / | / | -25 | / | / | /
CCOC(=O)C1(C(=O)OCC)C(C(=O)c2ccccc2)C1c1ccccc1 (stereo unspecified) | -22 | 8 | -12 | -1 | 2 | -4
CCCNC(=O)c1ccc2c(=O)c(O)c(-c3ccc(F)cc3)[nH]c2c1 | -4 | 9 | 7 | -2 | / | -1
NS(=O)(=O)c1ccc(CCNC(=O)C(=O)NCC2OCCN2C(=O)c2ccc3c(c2)OCO3)cc1 (stereo unspecified) | -20 | 5 | -2 | -2 | 1 | /
SMILES | PrP 5UTR inh | Mtb hypoxia rep | PriA SSB inh | FadD28 FP inh | TcdB GH inh | BioA inh
CCN1CCN(Cc2ccc(NC(=O)c3cc(NC(=O)c4ccc5n[nH]nc5c4)cc(OC)c3)cc2C(F)(F)F)CC1 | -2 | 4 | 15 | -31 | 0 | 2
O=C(O)c1cccc(NN=C2c3ccccc3-c3ccccc32)c1 | -24 | -9 | 12 | 13* | 1 | /
CC(C)Nc1ccc(Nc2ccnc3cc4ccccc4cc23)cc1 | -22 | / | 97* | -2 | 7 | /
CCOc1ccc(NS(=O)(=O)c2cc(C(=O)N3CCN(C(C)=O)CC3)ccc2Cl)cc1 | -13 | -9 | -7 | -3 | 1 | 0
O=C(Nc1nc(-c2cc(Cl)sc2Cl)cs1)c1ccc(Br)s1 | -18 | 1 | 44*! | -1 | / | -1
CCOC(=O)c1ccc(NC(=O)c2nc[nH]c2C(=O)NC)cc1 | -22 | 1 | -1 | -3 | 1 | -1
O=C(NCCn1ncc2c(=O)n(Cc3cccc(Cl)c3)cnc21)c1ccco1 | / | / | -2 | / | / | /
COc1cc(C2c3cc4c(cc3CC3COC(=O)C32)OCO4)cc(OC)c1O (stereo unspecified) | 38 | / | -21 | -2 | -19 | /
Cc1cc(CCNC(=O)Nc2ccc3c(c2)OCO3)on1 | / | / | -7 | / | / | /
COc1cc(/C=C(\C#N)C(=O)N2CCCCC2)ccc1O | -13 | 10 | -9 | -3 | 14* | 0
Cn1cc(C(CO)Cc2ccccc2)c2ccccc21 (stereo unspecified) | -20 | 21 | -2 | 1 | 20* | 0
CCCCCCCCn1c(NS(=O)(=O)c2ccc(C)cc2)c(S(=O)(=O)c2ccc(C)cc2)c2nc3ccccc3nc21 | / | / | 54* | / | / | /
CCCN1CCCc2cc(CCNC(=O)C(C)C)ccc21 | / | / | 59 | / | / | /
COc1cc(Cc2ccc(N)c(OC)c2)ccc1N | 2 | 10 | 20 | -2 | 15* | /
O=C(O)c1cc(I)ccn1 | / | / | 67* | / | / | /
COc1ccc(C2=NO[C@H]3C[C@](C(=O)NC(C)C)(S(=O)(=O)c4ccccc4)C[C@@H]23)cc1 | -19 | / | -9 | -4 | / | 0
CCOC(=O)CSc1nc2cccnc2n1C | -28 | 8 | -13 | -4 | -3 | 0
Cc1ccc2nc(N(CCCN(C)C)C(=O)c3ccc4c(c3)CCCC4)sc2c1 | -1 | 17 | 26 | -7 | / | 1
CN(C)Cc1c(O)ccc2[nH]cnc12 | -15 | / | -8 | -4 | / | -2
CCn1cc(CN2CCC(C(=O)Nc3cccc(-c4cccc(OC)c4)c3)CC2)cn1 | -10 | 0 | -2 | -3 | 1 | -1
Cc1cc(C)c(Cn2cnc(-c3ccc([N+](=O)[O-])cc3)c2)c(C)c1 | -8 | -6 | 50* | -5 | 1 | -1
CC(=O)N1CCN(Cc2nc(-c3ccc(F)cc3)cs2)CC1 | / | / | -8 | / | / | /
O=S(=O)(NCC1CCCO1)c1ccc(Oc2ccccc2)cc1 (stereo unspecified) | -10 | 3 | 4 | -2 | / | 1
Oc1ccc2c3c1O[C@H]1c4[nH]c5c(c4CC4(O)C(C2)N(CC2CC2)CCC314)CC1(O)[C@H]2Cc3ccc(O)c4c3[C@@]1(CCN2CC1CC1)C5O4 (stereo partly specified) | / | / | / | / | 1 | /
O=c1onc(-c2ccccc2)n1Cc1ccc([N+](=O)[O-])cc1 | / | / | / | -2 | 10* | 1
SMILES | PrP 5UTR inh | Mtb hypoxia rep | PriA SSB inh | FadD28 FP inh | TcdB GH inh | BioA inh
CC(C)OCCCN(C)C1CCN(S(=O)(=O)c2csc(C(N)=O)c2)CC1 | -27 | -2 | -2 | 1 | 3 | /
CCCC1CC(C(=O)NC(C(C)Cl)C2OC(SC)C(O)C(O)C2O)N(C)C1 (stereo unspecified) | -18 | 44* | -2 | -2 | 2 | -1
CN1CCC(OC(=O)Cc2ccc(Cl)cc2)CC1 | -45 | -2 | -7 | -2 | 0 | /
COc1ccc(NC(=O)CN2CCN(c3nccn3-c3ccc(C)cc3)CC2)cc1OC | / | / | 37* | / | / | /
COC(=O)N1CCC(CNC(=O)Cc2cccc(OC)c2)CC1 | / | / | -12 | / | / | /
CCC[C@@H]1C[C@@H](C(=O)NC(C(C)Cl)[C@H]2O[C@H](SC)[C@H](O)[C@@H](O)[C@H]2O)N(C)C1 (stereo partly specified) | -7 | / | -10 | -5 | 0 | -3
CCc1c(O)nc(SCC(=O)Nc2ccc(OC)cc2)n(C2CCCCC2)c1=O | -46 | 7 | -11 | 1 | / | 0
Cc1cc(-c2cc(C(=O)NC3CCCC3)on2)nc(NC2CCCC2)n1 | -17 | 7 | -2 | -3 | / | -1
